Laboratory results as given in ChEMBL document CHEMBL1157539, “Thousands of chemical starting points for antimalarial lead identification” (Nature, 2010).

Tests used:
Format in all cases: functional
Plasmodium falciparum [1] = test: GSK_TCMDC: Inhibition of Plasmodium falciparum 3D7 in whole red blood cells, using parasite LDH activity as an index of growth. Test compounds present at 2uM
Plasmodium falciparum [2] = test: GSK_TCMDC: Inhibition of Plasmodium falciparum Dd2 in whole red blood cells, using parasite LDH activity as an index of growth. Test compounds present at 2uM
HepG2 = test: GSK_TCMDC: Percent inhibition of human HepG2 cell line. Test compounds present at 10uM.

| SMILES | Inhibition (Plasmodium falciparum [1]) | Inhibition (Plasmodium falciparum [2]) | Inhibition (HepG2) |
| --- | --- | --- | --- |
| CCCCN(CCCC)C(=O)CC(O)c1cc2c(Cl)cc(Cl)cc2c2cc(C(F)(F)F)ccc12 (stereo unspecified) | 92% | 68% | 0% |
| CCN(CC)CCN(Cc1ccc(-c2ccc(C(F)(F)F)cc2)cc1)C(=O)Cn1c(/C=C/c2ccco2)nc(=O)c2ccccc21.O=C(O)C(O)C(O)C(=O)O | 94% | 86% | 28% |
| Cl.O=C(c1ccc(Cl)c(Cl)c1)N1CCc2c([nH]c3ccccc23)C1CN1CCCC1 (stereo unspecified) | 94% | 16% | 83% |
| Cl.O=c1cc(NCCCNCc2sc(Br)c(Br)c2Br)[nH]c2ccccc12 | 90% | 38% | 0% |
| COc1cccc(C(=O)NC(NC(=S)Nc2ccc(OC)cc2[N+](=O)[O-])C(Cl)(Cl)Cl)c1 (stereo unspecified) | 99% | 49% | 9% |
| CC(C)C[C@H](NC(=O)c1cc2cc(OCCN3CCNCC3)ccc2o1)C(=O)NC1CC[C@@H](C)N(C(=O)Nc2ccc(Cl)cc2)CC1=O.O=C(O)C(F)(F)F (stereo partly specified) | 90% | 92% | 0% |
| CC1CCCCN1CCCNC(=O)c1cccc(-c2cc3cc(Cl)c(Cl)cc3[nH]2)c1.O=C(O)C(F)(F)F (stereo unspecified) | 94% | 7% | 22% |
| CC(C)(C)OC(=O)Nc1cccc(-c2csc(NC(=N)N)n2)c1 | 97% | 83% | 4% |
| COc1cccc(C(=O)NCCOc2ccccc2)c1Oc1ccccc1 | 98% | 98% | 14% |
| O=C(NC1CCN(c2ccnc3ccccc23)C1)c1ccc(OC(F)(F)F)cc1.O=C(O)C(F)(F)F (stereo unspecified) | 89% | 68% | 35% |
| CCCC(=O)Nc1ccc(OCCCCN(CC(C)(C)C)c2ccc(C#N)c(C(F)(F)F)c2)cc1 | 83% | 69% | 9% |
| CN1CCC(N2CCN(Cc3ccc(-c4cccc(-c5nc6cc(F)ccc6[nH]5)c4)cc3)CC2)CC1.O=C(O)C(F)(F)F | 100% | 99% | 67% |
| O=C(Nc1ccc(-c2nc3ccccc3[nH]2)cc1)c1cccc(S(=O)(=O)N2CCCC2)c1 | 100% | 64% | 0% |
| Cc1cc(-c2ccc3occ(CCN)c3c2)cnc1N | 92% | 56% | 0% |
| FC(F)(F)c1cccc(CCNc2nccc(NCc3ccccc3Cl)n2)c1 | 89% | 38% | 31% |
| O=C(/C=C/C=C/c1ccc(Cl)c(Cl)c1)NCCCCCN1CCCC2CCCCC21 (stereo unspecified) | 91% | 48% | 41% |
| CCN(CCO)CCc1cccc(Nc2nccc(-c3c(-c4ccc(NC(=O)N(CC)CC)cc4)nn4ccccc34)n2)c1.Cl | 100% | 95% | 46% |
| O=C(Nc1ccc(Cl)cc1)Nc1nc2cc([N+](=O)[O-])ccc2[nH]1 | 100% | 6% | 0% |
| O=C(N[C@H]1CCN(Cc2ccc(OC3CCN(Cc4ccccc4)CC3)c(Cl)c2)C1)c1ccc(Cl)c(Cl)c1.O=C(O)C(F)(F)F | 99% | 11% | 59% |
| COc1ccc2c(c1)CC(NCc1ccc(-c3ccc4nc[nH]c4c3)cc1)C2.O=C(O)C(F)(F)F (stereo unspecified) | 100% | 71% | 30% |
| CSc1ccc2nccc(Nc3ccc(Oc4ccccc4)cc3)c2c1.Cl | 94% | 68% | 30% |
| Cc1cc(=O)c(C2CCC(c3ccc(Cl)cc3)CC2)c(C)[nH]1 (stereo unspecified) | 88% | 70% | 0% |
| CN1CCCC(CN2CCN(Cc3ccc(-c4ccc(-c5nc6cc(F)ccc6[nH]5)cc4)cc3)CC2)C1.O=C(O)C(F)(F)F (stereo unspecified) | 100% | 98% | 90% |
| CN1CCC[C@H]1COc1ccc(CN2CC[C@H](NC(=O)c3ccc(Cl)c(Cl)c3)C2)cc1Cl.O=C(O)C(F)(F)F | 97% | 44% | 53% |
| COc1ccc(NC(=O)Nc2ccc(Nc3nc(C)cc(N4CCCC4)n3)cc2)cc1 | 100% | 100% | 14% |
| COc1ccc(Oc2ccccc2CNCC2CCN(CC3CCCCC3)CC2)cc1.O=C(O)C(F)(F)F | 85% | 28% | 34% |
| CC(C)c1ccc(CN2CCC(CNC(=O)c3cc(-c4cccc(Cl)c4)cs3)C2)cc1.O=C(O)C(F)(F)F (stereo unspecified) | 99% | 43% | 42% |
